{"source": "PubChem BioAssay AID1508602", "about": "(The Scripps Research Institute Molecular Screening Center, 2020)", "note": "In all, about 650,000 compounds went through this assay and about 6,800 (1%) were called active. Shown is part of a subset that was picked to be rich in actives. A number with no mark means an inactive call. Rule as the data show it: active = activation above about 4.9%; inactive = the rest."}
{"biological_target": "G-protein coupled receptor 151 (Homo sapiens) (UniProt Q8TDV0)", "sequence (Q8TDV0 whole entry, looked up)": "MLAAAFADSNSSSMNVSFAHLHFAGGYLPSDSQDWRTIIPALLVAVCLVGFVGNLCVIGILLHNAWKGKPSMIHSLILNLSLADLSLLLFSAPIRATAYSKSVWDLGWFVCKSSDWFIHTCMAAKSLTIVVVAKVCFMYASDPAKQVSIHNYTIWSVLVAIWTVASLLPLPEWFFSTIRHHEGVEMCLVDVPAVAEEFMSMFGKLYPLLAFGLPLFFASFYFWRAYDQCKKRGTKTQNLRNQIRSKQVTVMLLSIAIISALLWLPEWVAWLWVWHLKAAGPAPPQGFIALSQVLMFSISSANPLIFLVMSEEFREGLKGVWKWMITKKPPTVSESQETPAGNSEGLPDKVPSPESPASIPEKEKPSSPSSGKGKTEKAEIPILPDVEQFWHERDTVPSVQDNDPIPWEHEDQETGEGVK", "assay": "activators of human GPR151, primary screen, cell-based, PathHunter beta-arrestin, luminescence (AID 1508602);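 also: 0% = median of compound wells and 100% = cells with positive control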", "settings": "PathHunter beta-arrestin GPR151 cells, at 11.2 µM, stronger effect = higher value"}
{"smiles": "COc1cc(/C=N/n2nnnc2N)ccc1OCCC(C)C", "activation": "1.35%"}
{"smiles": "COc1cc2ccccc2cc1C(=O)Nc1ccc2c3c(cccc13)CC2", "activation": "1.02%"}
{"smiles": "N#Cc1ccc(N2CCN(CCCNC(=O)Nc3ccccc3)CC2)cc1", "activation": "5.03% (active)"}
{"smiles": "Cc1cc2c(c(=O)o1)C(c1cccc(OCc3c(F)cccc3Cl)c1)C(C#N)=C(N)O2", "note": "(centres undefined)", "activation": "1.06%"}
{"smiles": "O=C(c1ccccc1)N1CCN(c2nc3ccccc3o2)CC1", "activation": "0.594%"}
{"smiles": "CC(C)Nc1cc(N2CCC3(CC2)OCCO3)c2noc3c2c1C(=O)c1ccccc1-3", "activation": "3.8%"}
{"smiles": "Cc1cccc(OCCN2CCNCC2)c1C", "activation": "0.825%"}
{"smiles": "CCOC(=O)C(C#N)C(C#N)(C(=O)OCC)C1CCCCC1=O", "note": "(centres undefined)", "activation": "2.95%"}
{"smiles": "CCC(C)Nc1nc2c(c(=O)[nH]c(=O)n2C)n1CC(O)COC(C)C", "note": "(centres undefined)", "activation": "5.88% (active)"}
{"smiles": "CC(C)NC(=O)c1sc(=S)n2c1[nH]c(=O)c1ccc(C(=O)NCCN(C)C)cc12", "activation": "1.68%"}
{"smiles": "COc1ccc(CNC(=O)NCc2ccsc2)cc1", "activation": "-0.956%"}
{"smiles": "COCCn1c(C)cc(C(=O)CSc2nnc(-c3ccccc3)o2)c1C", "activation": "9.35% (active)"}
{"smiles": "O=C(CCN1CCN(C/C=C/c2ccccc2)CC1)Nc1ccc(Br)cc1", "activation": "1.05%"}
{"smiles": "COCc1cc(C)c(C#N)c(N(C)C)n1", "activation": "0.894%"}
{"smiles": "COc1ccc(NC(=O)CCC(=O)N/N=C/c2ccccc2Cl)cc1", "activation": "0.396%"}
{"smiles": "COC(=O)c1ccc(Nc2nc3c(s2)CCc2ccccc2-3)cc1", "activation": "1.88%"}
{"smiles": "COc1ccc(OC)c(/C=N/n2nnnc2N)c1", "activation": "8.6% (active)"}
{"smiles": "COc1cc([N+](=O)[O-])ccc1NC(=S)N1CCN(S(C)(=O)=O)CC1", "activation": "0.0846%"}
{"smiles": "CCOC(=O)C1=C(C)N=c2s/c(=C\\c3ccc(OC)c(Br)c3)c(=O)n2C1c1ccc2c(c1)OCO2", "note": "(centres undefined)", "activation": "3.22%"}
{"smiles": "O=C(C1CCN(S(=O)(=O)Cc2ccccc2)CC1)N1CCCc2ccccc21", "activation": "8.15% (active)"}
{"smiles": "CN(CC(=O)Nc1cccc(F)c1)C(=O)C1CCCCC1", "activation": "-0.0765%"}
{"smiles": "COc1cc(/C=C2/C(=N)N3N=C(CC(C)C)SC3=NC2=O)ccc1OC(=O)c1ccc(F)cc1", "activation": "-0.0343%"}
{"smiles": "CCC(/C=C1\\Sc2ccc(-c3ccccc3)cc2N1CC)=C\\c1sc2ccc3ccccc3c2[n+]1CC", "activation": "-0.19%"}
{"smiles": "O=C(CN1C(=O)NC2(CCCCCC2)C1=O)Nc1ccc(S(=O)(=O)N2CCCC2)cc1", "activation": "1.73%"}
{"smiles": "CCCCn1c(N)c(N(CC(C)C)C(=O)CCC(=O)O)c(=O)[nH]c1=O", "activation": "-0.868%"}
{"smiles": "COC(=O)C1(C)NC(c2ccc(C)cc2)C2C(=O)N(c3ccc(F)cc3)C(=O)C21", "note": "(centres undefined)", "activation": "-0.111%"}
{"smiles": "COc1ccc(/C=N/N2CCN(c3ccccn3)CC2)cc1", "activation": "0.849%"}
{"smiles": "C=CCSc1nc2c(c(=O)n1CC1CCCC1)C1(CCCC1)Cc1ccccc1-2", "activation": "0.419%"}
{"smiles": "Cc1ccc(-c2nnc(NCc3ccccc3)c3ccccc23)cc1S(=O)(=O)N1CCOCC1", "activation": "-0.185%"}
{"smiles": "N#CCCCSc1nnc(-c2ccc(C#N)cc2)o1", "activation": "-0.162%"}
{"smiles": "COc1cccc(CNC(=O)Cn2c(=O)oc3ccccc32)c1", "activation": "-1.36%"}
{"smiles": "Cn1nc2c(nc1=O)[nH]c1ccccc12", "activation": "-0.513%"}
{"smiles": "CCOC(=O)c1cc2cc(-c3c(C(=O)OCC)oc4cc(O)cc(O)c4c3=O)ccc2o1", "activation": "0.272%"}
{"smiles": "Cc1ccc(NC(=O)CSc2nnc(-c3ccc(O)cc3)n2C)cc1N", "activation": "-0.276%"}
{"smiles": "OCCCNC(=S)Nc1ccccc1F", "activation": "0.421%"}
{"smiles": "COc1cc(S(=O)(=O)NCCN2CCOCC2)ccc1Br", "activation": "-1.15%"}
{"smiles": "O=c1sc2sc(=S)sc2s1", "activation": "-0.693%"}
{"smiles": "CC(O)Cn1c(N(C)C)nc2c1c(=O)[nH]c(=O)n2C", "note": "(centres undefined)", "activation": "-0.989%"}
{"smiles": "COc1ccc(-c2noc(-c3ccccc3Cl)n2)cc1", "activation": "6.08% (active)"}
{"smiles": "COc1cc2nc(-c3ccc4c(c3)C(=O)N(CCC(C)C)C4=O)oc(=O)c2cc1OC", "activation": "5.83% (active)"}
{"smiles": "Cc1ccc(Cn2c(C)c3cnn(CC(=O)N4CCCC4)c(=O)c3c2C)cc1", "activation": "-0.279%"}
{"smiles": "CCOc1ccc(N2C(=O)C3C4C=CC(C5CC45)C3C2=O)cc1", "note": "(centres undefined)", "activation": "-1.25%"}
{"smiles": "Cc1cn2c3c(=O)n(Cc4ccccc4)c(=O)n(C)c3nc2n1C", "activation": "0.103%"}
{"smiles": "O=C(CCc1nnc(Cc2cccc(C(F)(F)F)c2)o1)N1CCSCC1", "activation": "-0.806%"}
{"smiles": "COC(=O)NNC(=S)Nc1cc(S(=O)(=O)N(C)C)ccc1C", "activation": "6.15% (active)"}
{"smiles": "CCOCCc1nnc(NC(=O)CC(C)(C)C)s1", "activation": "-0.508%"}
{"smiles": "O=C(CSc1nnnn1-c1ccc(F)cc1)N1CCc2ccccc21", "activation": "-1.53%"}
{"smiles": "CC(C)C[C@@H]1NC(=O)[C@H]2CN(Cc3ccccc3Cl)CCN2C1=O", "activation": "1.34%"}
{"smiles": "O=[N+]([O-])c1ccc(OCc2nnc(SCCN3CCOCC3)n2-c2ccccc2)cc1", "activation": "0.574%"}
{"smiles": "COc1ccc(C2CC(c3ccccc3)n3ncnc3N2)cc1", "note": "(centres undefined)", "activation": "-0.25%"}
{"smiles": "O=C(Cc1cccs1)NCCC1=CCCCC1", "activation": "9.81% (active)"}
{"smiles": "CCN(CC)C(=O)C1CCCN(c2cccc(C(=O)NCCc3ccc(OC)cc3)c2)C1", "note": "(centres undefined)", "activation": "-1.08%"}
{"smiles": "COc1cc(Br)cc(/C=N/NC(=O)c2cc(-c3ccccc3)n[nH]2)c1O", "activation": "3.1%"}
{"smiles": "COc1cc(Nc2ccc(-n3cc(CC(=O)NCCCN4CCCC4=O)c4ccccc43)nn2)cc(OC)c1OC", "activation": "-1.03%"}
{"smiles": "O=C(NNC1=NCCCCC1)c1ccc([N+](=O)[O-])cc1", "activation": "4.83%"}
{"smiles": "COC(=O)c1sc(SC)nc1Nc1ccnc(Nc2ccc(N3CCOCC3)cc2OC)c1", "activation": "0.519%"}
{"smiles": "Cc1nc(NC(=O)CSc2nnc3c(C)cc4cc5c(cc4n23)OCCO5)sc1C", "activation": "0.827%"}
{"smiles": "COc1ccc(N2CCN(C(=O)c3ccc(Cn4c(=S)[nH]c5ccc(Br)cc5c4=O)cc3)CC2)cc1", "activation": "-0.211%"}
{"smiles": "COc1ccccc1NC(=O)NCc1nc(-c2ccc(OC)c(OC)c2)no1", "activation": "7.48% (active)"}
{"smiles": "CN1CCN(c2ccc(-c3nc4ccc(C(=O)NCc5nc6ccccc6[nH]5)cc4s3)cc2)CC1", "activation": "7.98% (active)"}
{"smiles": "Cn1cccc1CC(=O)N/N=C\\c1c(Cl)cccc1Cl", "activation": "0.023%"}
{"smiles": "COC(=O)c1c(NC(=O)Nc2ccc(Cl)c(Cl)c2)sc2c1CCCC2", "activation": "8.57% (active)"}
{"smiles": "CCc1cccc(C)c1NC(=O)/C=C/C(=O)O", "activation": "0.671%"}
{"smiles": "O=C1NC2(CCCC2)C(=O)N1Cc1nnc(-c2ccccc2Br)o1", "activation": "0.439%"}
{"smiles": "FC(F)(F)c1cccc(CNc2ncnc3nc(N4CCOCC4)[nH]c23)c1", "activation": "1.38%"}
{"smiles": "CCCC1CCC(c2ccc(-c3ccc(CC)cn3)cc2F)CC1", "note": "(centres undefined)", "activation": "3.24%"}
{"smiles": "COC(=O)c1c(OCc2cccnc2)cc(=O)n2c1CCN(C(C)CSC)CC2", "note": "(centres undefined)", "activation": "0.107%"}
{"smiles": "CN(Cc1nc(-c2ccc3c(c2)OCO3)no1)C1CCCc2ccccc21", "note": "(centres undefined)", "activation": "6.73% (active)"}
{"smiles": "COC(=O)c1ccccc1NC(=O)c1ccc(CN(c2ccc(C)c(C)c2)S(C)(=O)=O)cc1", "activation": "-0.0331%"}
{"smiles": "O=C(c1ccccc1)N1CCN(C2CC(=O)N(c3cc(Cl)cc(Cl)c3)C2=O)CC1", "note": "(centres undefined)", "activation": "-0.358%"}
{"smiles": "Cc1ccc(-c2nc3ccc(C(=O)NCCC4=CCCCC4)cc3nc2-c2ccc(C)cc2)cc1", "activation": "4.13%"}
{"smiles": "CN(C)c1cccc(Nc2cc(C(=O)Nc3ccc(N4CCOCC4)cc3)ccn2)c1", "activation": "5.03% (active)"}
{"smiles": "COc1ccc(Cl)cc1NC(=O)C1c2cc(OC)c(OC)cc2C(=O)N(C)C1c1ccc(OC)c(OC)c1", "note": "(centres undefined)", "activation": "4.36%"}
{"smiles": "CCCC1=C(C(=O)OCC)C(c2ccc(O)c(OC)c2)C(C#N)=C(N)O1", "note": "(centres undefined)", "activation": "2.22%"}
{"smiles": "CC(C)(C)c1ccc(S(=O)CC(O)CSc2nc(-c3cccs3)cc(-c3ccccc3)c2C#N)cc1", "note": "(centres undefined)", "activation": "0.807%"}
{"smiles": "COCCNC(=O)c1cnn2c(C)c(Cc3ccc(Cl)cc3)c(C)nc12", "activation": "0.41%"}
{"smiles": "CCOC(=O)c1oc2ccc(C=O)c(Cl)c2c1C", "activation": "0.651%"}
{"smiles": "COc1ccc(CCN(C(C)=O)C2CC(=O)N(c3ccc(Cl)cc3)C2=O)cc1", "note": "(centres undefined)", "activation": "2.31%"}
{"smiles": "CN(C)c1cccc(Nc2nc3ccc(C(=O)Nc4ccc(N5CCOCC5)cc4)cc3s2)c1", "activation": "-1.45%"}
{"smiles": "CC(=O)C1=C(c2ccc(C(C)(C)C)cc2)N(C(C)=O)n2cnnc2S1", "activation": "0.857%"}
{"smiles": "O=C(CCc1nnc(CCCCc2ccccc2)o1)N1CCC(N2CCSCC2)CC1", "activation": "7% (active)"}
{"smiles": "CN(CC(COc1cccc2ccccc12)OC(=O)c1ccc(Cl)cc1Cl)C1=NS(=O)(=O)c2ccccc21", "note": "(centres undefined)", "activation": "0.501%"}
{"smiles": "O=C(CNC(=S)N(Cc1cccs1)C1CCCCC1)NCCC1=CCCCC1", "activation": "2.8%"}
{"smiles": "Brc1cccc(-c2cnc3ccc(NC4CCOCC4)nn23)c1", "activation": "-0.245%"}
{"smiles": "COc1ccc(NC(=O)CCN2CCN(C=O)CC2)cc1", "activation": "-1.28%"}
{"smiles": "COc1ccc(Br)cc1C(=O)NCC1COc2ccccc2O1", "note": "(centres undefined)", "activation": "5.44% (active)"}
{"smiles": "CN(C)S(=O)(=O)c1cccc(C(=O)N2CCCc3ccccc32)c1", "activation": "1.08%"}
{"smiles": "COc1cccc(-c2ocnc2C(=O)Nc2ccc3nc(-c4cccnc4)oc3c2)c1", "activation": "7.47% (active)"}
{"smiles": "COc1ccc(NS(=O)(=O)c2cc3c4c(c2)CC(=O)N4CCC3)cc1Cl", "activation": "3.82%"}
{"smiles": "CC(C)(C)c1ccc(C(=O)NCCC(=O)NCCc2ccccc2)cc1", "activation": "0.46%"}
{"smiles": "Cc1ccc(N2C(=O)CC(NCc3ccc(F)cc3)C2=O)cc1", "note": "(centres undefined)", "activation": "-0.0057%"}
{"smiles": "Cc1c2cnn(CC(=O)NCC(C)c3ccccc3)c(=O)c2c(C)n1Cc1ccccc1", "note": "(centres undefined)", "activation": "-0.872%"}
{"smiles": "CCOC(=O)N1CCC(NC(=O)c2ccc(N3CC4CC(C3)c3cccc(=O)n3C4)c(NC(=O)c3ccc(OC)cc3)c2)CC1", "note": "(centres undefined)", "activation": "-1.15%"}
{"smiles": "c1cncc(Nc2nc(NC3CC3)c3ncn(C4CCCCC4)c3n2)c1", "activation": "11.5% (active)"}
